Most compounds without a hit are left out; they make up all but 11% or so of the library.
NIH3T3 tox: kills NIH 3T3 cells; Potency, µM (top dose mostly 96.7 µM), usual class: inhibitors; NIH 3T3 viability, CellTiter-Glo ATP luminescence, 48-72 h; hit rate 4.3% among 94,000; AID 1345082; further: nearly all actives have a fitted effect of over 55% in size
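First NIH 3T3 cells are plated at 400 cells/well; next compound is pinned in; then plates incubate 48 or 72 hr at 37 °C; finally CellTiter-Glo is added and luminescence read after 10 min.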
hNpr1 antagonist: blocks ANP-stimulated signaling of human Npr1 receptor. HEK293 hNpr1 GloSensor cGMP, ANP-stimulated luminescence. P16066. hit rate 1.6% among 76,000. AID 1347048. Potency, µM (series often up to 46.3 µM), actives largely listed as inhibitors; calls by dose curve; further: nearly all actives have a fitted effect of over 60% in size
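HEK293 cells stably expressing human Npr1 and cGMP GloSensor pGS-40F, loaded 2 h with 2% GloSensor reagent, given compound 30 min at room temperature. Luminescence read before and 20 min after 0.1 nM hNppA.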
HEK cytotox: HEK 293 cell cytotoxicity; HEK 293 viability, ATP luminescence (CellTiter-Glo), 48-72 h; Potency, µM (doses to about 115 µM), most hits filed as inhibitors; hit rate 6.6% among 94,000; AID 1345083; further: nearly all actives have a fitted effect of over 60% in size
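Cells seeded first (HEK 293, 250 cells/well), then compound added by pintool. Incubation ran 48 or 72 hr at 37 degree Celsius. CellTiter-Glo was added and luminescence imaged after 10 min at room temperature.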
Luciferase inh: blocks purified firefly luciferase enzyme activity; P08659; purified P. pyralis luciferase, luminescence, biochemical; Potency, µM (top dose mostly 115 µM), hits mostly inhibitors; hit rate 2.5% among 76,000; further: nearly all actives have a fitted effect of over 65% in size
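Purified 10nM P. pyralis luciferase with 10uM D-luciferin and 10uM ATP in 50mM Tris acetate pH 7.5, 10mM Mg acetate, 0.01% Tween-20, 0.05% BSA. qHTS titration; luminescence read by CCD imager.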
Large screens that a line does not name were inactive. Unless noted, the call rests on the fitted dose curve; in most records, active means well fitted curve in the direction sought with a large enough effect; inconclusive means small, poorly fitted or top-dose-only effect, or another doubt; inactive means no such curve, though single readings can be large; an effect the other way counts as inactive or inconclusive.

COCCc1noc(-c2nc(-c3ccccc3)no2)n1	Luciferase inh 20µM
CN(C)CCN(C)C(=O)c1ccc2c(c1)NC(C)(CCCCc1ccccc1)CO2 (stereo not given)	NIH3T3 tox 32µM, HEK cytotox 100µM
CC1CCN(c2ncncc2-c2nc(-c3ccccc3)no2)CC1	NIH3T3 tox inconclusive, HEK cytotox 79µM, Luciferase inh inconclusive
COc1ccc(-c2[nH]nc3ncc(-c4cccnc4OC)nc23)c(C)c1	NIH3T3 tox inconclusive, HEK cytotox 100µM
CC(C)n1cnnc1CC1CCN(S(=O)(=O)c2ccc3c(c2)CCC3)C1 (stereo not given)	none (no result: hNpr1 antagonist, Luciferase inh)
COc1cccc(-c2cccc(C(=O)N3CCCC3C(=O)N3CCN(C(C)=O)CC3)c2)c1 (stereo not given)	none (no result: hNpr1 antagonist, Luciferase inh)
Cc1ccc(-n2nc(C)c([C@@H]3C=C[C@@H](NCc4cccc(C#N)c4)C3)c2C)cc1Cl	NIH3T3 tox inconclusive, hNpr1 antagonist inconclusive, HEK cytotox 25.1µM, Luciferase inh inconclusive
CCNc1cc(N2CCC(CCC(=O)N3CCN(c4ncccn4)CC3)CC2)ncn1	NIH3T3 tox inconclusive, hNpr1 antagonist inconclusive, HEK cytotox 50µM
CCC(=O)N1CCCN(c2ccnc3ccnn23)CC1	NIH3T3 tox inconclusive (no result: hNpr1 antagonist, Luciferase inh)
CC(C)(C)C(=O)NC1CCCN(c2ccc3nnc(C4CC4)n3n2)C1 (stereo not given)	none (no result: hNpr1 antagonist, Luciferase inh)
CN(C)c1ccc(NC(=O)CCn2ccn3nc4c(c3c2=O)CCCC4)cc1	HEK cytotox inconclusive, Luciferase inh 40µM
Cc1c(CN2C[C@@H](CN(C)CCO)[C@@H](CO)C2)[nH]c2c(Cl)cccc12	NIH3T3 tox 79.4µM, HEK cytotox 44.7µM
COc1ccc(Nc2cnc3ccc(-c4ccccc4OC)nn23)cc1	NIH3T3 tox inconclusive, HEK cytotox 79µM, Luciferase inh inconclusive
Cc1cnc(C2CN(C(=O)C(C)Oc3ccccc3)C2)n1Cc1cccnc1 (stereo not given)	none (no result: hNpr1 antagonist, Luciferase inh)
Clc1ccc(-c2nnc([C@H]3CCN(Cc4ccco4)C3)o2)cc1	Luciferase inh 44.7µM
Cc1cc(CNC(=O)Cc2ccc(-n3cnnn3)cc2)c2[nH]c(C)c(C)c2c1	NIH3T3 tox 20µM, HEK cytotox inconclusive
O=C(NCCc1ccccc1)c1ccc2nnc(-c3ccc(F)cc3)n2c1	NIH3T3 tox inconclusive (no result: hNpr1 antagonist, Luciferase inh)
CN(Cc1cc(C[C@@H]2C[C@H](NCc3cccnc3)C2(C)C)no1)c1ccccc1	NIH3T3 tox inconclusive, hNpr1 antagonist inconclusive, HEK cytotox 63.1µM
Cc1ccc(Nc2ccnc(N3CCN(C(=O)c4ccccc4Cl)CC3)n2)cc1	NIH3T3 tox inconclusive, HEK cytotox 40µM (no result: hNpr1 antagonist, Luciferase inh)
O=C(NCC1CNCCOC1)c1ccc2nc(-c3ccc(F)cc3)cn2c1 (stereo not given)	NIH3T3 tox inconclusive, HEK cytotox inconclusive, Luciferase inh inconclusive
Cc1noc2c(NC(C)C)cc(-c3cccnc3)nc12	NIH3T3 tox 40µM
COc1cccc(CCC(=O)N2CCCC(c3nnnn3-c3ccccc3)C2)c1 (stereo not given)	NIH3T3 tox inconclusive (no result: hNpr1 antagonist, Luciferase inh)
CCCS(=O)(=O)N1CC(c2nc(Cc3cccnc3)no2)C1	none (no result: hNpr1 antagonist, Luciferase inh)
COc1ccc(C(=O)N2CCN(Cc3ccc(=O)n(C)c3)CC2)cc1F	Luciferase inh 40µM
CC(C)Cn1c(=O)c(C(=O)NC2CC2)nc2cccnc21	none (no result: hNpr1 antagonist, Luciferase inh)
O=C(C1CCCN(C(=O)C2CCCC2)C1)N1CCC(c2nc3ccncc3[nH]2)CC1 (stereo not given)	none (no result: hNpr1 antagonist, Luciferase inh)
Cc1ccc(-c2nn(-c3cccc(F)c3)cc2CN(C)CCO)o1	Luciferase inh inconclusive
COC(=O)N1CCC(C(=O)N2CCC(N3Cc4ccccc4C3=O)CC2)CC1	none (no result: hNpr1 antagonist, Luciferase inh)
CCCC1=Nc2cc(C(=O)NCCc3ccccc3)ccc2Sc2ccc(C)cc21	HEK cytotox inconclusive
Clc1ccc(CNC[C@H]2Cn3c(-c4ccccc4)cnc3CO2)cc1	NIH3T3 tox 89.1µM, hNpr1 antagonist inconclusive, HEK cytotox 100µM
Cn1cccc1C(=O)N1CCC(n2cc(-c3nc(-c4ccccc4)no3)nn2)CC1	NIH3T3 tox inconclusive, HEK cytotox inconclusive, Luciferase inh inconclusive
Cc1nn2c(c1-c1ccccc1N1CCCC1)N(C(=O)C1CCOCC1)CCC2	NIH3T3 tox inconclusive, HEK cytotox 100µM
O=C(c1ccnc(-c2nnc3ccc(Nc4ccccc4)nn23)c1)N1CCCCC1	NIH3T3 tox inconclusive, HEK cytotox inconclusive
CC(C)N[C@H]1C[C@@H](Cc2cc(-c3ccccc3)on2)C1(C)C	NIH3T3 tox 63.1µM, HEK cytotox 63.1µM, Luciferase inh inconclusive
COCc1nc(C2CC(N)C2)cc(N2Cc3nc(C)n(C)c(=O)c3C2)n1 (stereo not given)	HEK cytotox inconclusive
O=C(Nc1cccc(-c2ccc(N3CCOCC3)nn2)c1)Nc1ccccc1C(F)(F)F	NIH3T3 tox inconclusive, HEK cytotox inconclusive, Luciferase inh 2.2µM
CCC1CN(c2ccc(-c3nc(-c4ccc(OC)cc4)no3)cn2)CCN1C (stereo not given)	NIH3T3 tox 79µM, HEK cytotox inconclusive, Luciferase inh inconclusive
Cc1ccccc1C(=O)NC1CCN(c2nccc(Nc3ccccc3F)n2)CC1	NIH3T3 tox inconclusive, HEK cytotox 20µM (no result: hNpr1 antagonist, Luciferase inh)
Cc1ccc(C(=O)N2CCC(CCC(=O)NC3CCCCCC3)CC2)cc1	NIH3T3 tox inconclusive, HEK cytotox inconclusive, Luciferase inh 40µM
CCOC(=O)[C@H]1C[C@@H]2O[C@H]1[C@H]1CN(C(=O)OC)C[C@H]1[C@@H]2O	NIH3T3 tox inconclusive (no result: hNpr1 antagonist, Luciferase inh)
Cc1ccc(C(=O)N2CCN(Cc3ccc(=O)n(C)c3)CC2)cc1F	none
CN(Cc1ccccc1)C(=O)c1ccc2c(c1)NC(C)(CNCc1ccccc1)CO2 (stereo not given)	NIH3T3 tox 89µM, HEK cytotox inconclusive
O=C(CC1CCCN(c2cnn(CC3CC3)c(=O)c2)C1)NCc1ccccc1Cl (stereo not given)	NIH3T3 tox inconclusive, HEK cytotox inconclusive
Cc1ccc(OCCC2CCN(C(=O)c3ccoc3)C2)cc1 (stereo not given)	NIH3T3 tox inconclusive, HEK cytotox inconclusive
O=C1CCN(C(=O)C2CCC2)c2ccc(F)cc2CN1Cc1ccccc1	HEK cytotox inconclusive (no result: hNpr1 antagonist, Luciferase inh)
CCCCOc1ccc(-c2nc(C3CC(=O)N(c4ccc(OC)cc4)C3)no2)cc1 (stereo not given)	none
O=C(c1ccccn1)N1CCCC(C(=O)N2CCCC(c3nc4ncccc4[nH]3)C2)C1 (stereo not given)	none (no result: hNpr1 antagonist, Luciferase inh)
Cc1cccc(C(=O)N2CCC3(CC2)CC2C(=O)NCCN2C3)c1 (stereo not given)	none (no result: hNpr1 antagonist, Luciferase inh)

High-throughput results deposited in PubChem BioAssay by National Center for Advancing Translational Sciences (NCATS).
